± gives the standard deviation. Whole data set: some 8,200 sequences, median “pre-steady-state target cleavage rate” near 0.024, cut for the highest 2% near 1.3. Many of the other results were omitted from the sample, so the highest values are more common in it than they were.
System: MIWI (PIWIL1) piRISC loaded with L1MC piRNA (30 nt)
Assay: pre-steady-state target cleavage rate (min^-1); MIWI and MILI are mouse PIWI proteins and EfPiwi is from a freshwater sponge; tags in brackets are library labels; higher = faster piRNA-guided slicing of the target
Conditions: guide: L1MC piRNA 5'p-UAACUAAAUACUAUGCAAGCUGUAGGUCCU
Procedure, shortened: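 Active affinity-purified piRISC (1 nM) loaded with one synthetic guide was mixed with a transcribed, DNA-blocked target RNA library (0.1 nM), with or without 500 nM GTSF1 partner protein, in HEPES–potassium acetate buffer at 33 °C for 0–8 or 0–960 min. Uncleaved targets were sequenced, normalised to depth and to weakly complementary targets, and pooled across three trials, with k3 capped at 0.0001 min^-1. The pre-steady-state cleavage rate was determined with a burst-and-steady-state fit.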

[1] = auxiliary factor: 500 nM mouse GTSF1
[2] = auxiliary factor: none (no GTSF1)

Row | Sequence | pre-steady-state target cleavage rate [1] | pre-steady-state target cleavage rate [2]
1 | UCGACCUACAGCUUGCAUAGUAUUUAGUAA | 1.15 ± 0.061 | 0.0683 ± 0.014
2 | UCGACCUACAGCAAGCAUAGUAUUUAGUAA | 0.818 ± 0.066 | 0.00275 ± 0.0026
3 | UCCACCCUACAGCUUGCAUAGUAUUUAGUUA | 0.831 ± 0.055 | 0.0575 ± 0.012
4 | ACCUCCUACAGCUUGCAUAGUAUUUAGAAA | 0.54 ± 0.061 | 0.00602 ± 0.0029
5 | UGCACGUACAGCUUGCAUAGUAUUUAGUUA | 1.26 ± 0.045 | 0.0736 ± 0.01
6 | UCCUGGUACAGCUUGCAUCGUAUUUAGUUA | 0.203 ± 0.024 | 0.0269 ± 0.0059
7 | AGGUCCUACAGCUUGCAUAGUAUUUAGUUA | 1.43 ± 0.054 | 0.111 ± 0.019
8 | UCCUGGUACAGCUUGCAUAGUAUUAUCAAA [g7:g24:cont:t1A] | 0.124 ± 0.024 | –
9 | AGGACCUACAGCUUGCAUAGUAUUUUAGUUA | 1.08 ± 0.058 | 0.056 ± 0.014
10 | UGGACCUACCGCUUGCAUAGUAUUUAGUUA | 1.57 ± 0.11 | 0.0558 ± 0.0098
11 | UCCACCCACAGCUUGCAUAGUAUUUAGUUA | 0.787 ± 0.052 | 0.0508 ± 0.0088
12 | UCCACCUACAGCAUGCAUAGUAUUUAGUUA | 0.977 ± 0.054 | 0.0309 ± 0.0079
13 | UCCUGGUACAGUUUGCAUAGUAUUUAGUUA | 0.706 ± 0.044 | 0.0392 ± 0.0063
14 | AGGACCUACAGCAUGCAUACUAUUUAGUUA | 0.39 ± 0.023 | 0.0205 ± 0.0035
15 | UCCUGGAUGUGCUUGCAUAGUAUUUAUGUUA | 0.202 ± 0.026 | 0.0215 ± 0.0052
16 | AGGACCAACAGCUUGCAUUGUAUUUAGUUA | 0.923 ± 0.044 | 0.0356 ± 0.0086
17 | UCCUGUUACAGCUUGCAUAGUAUUUAGUUA | 1.28 ± 0.058 | 0.0747 ± 0.013
18 | AGGACCUACAGCUUGCAUGAGUAUUUAGUUA | 0.194 ± 0.068 | –
19 | UGGACCUACAGCUAGCAUAGUAUUUAGUAA | 1.08 ± 0.065 | 0.016 ± 0.0033
20 | UCCUGCUACAGCAUGCAUAGUAUUUAGUAA | 0.655 ± 0.063 | 0.00614 ± 0.0024
21 | UCCUCCUACAGCAUGCAUAGUAUUUAGUUA | 1.2 ± 0.051 | 0.0219 ± 0.0048
22 | AGGACGAUCAGCUUGCAUAGUAUUUAGAAA | 0.384 ± 0.061 | 0.0104 ± 0.0037
23 | UCCUGGUACACCUUGCAUAGUAAUUAGUUA | 0.546 ± 0.1 | 0.00728 ± 0.0025
24 | UCCUGCUACUCGUUGCAUAGUAUUUAGAAA | 0.0557 ± 0.014 | –
25 | UCCACCUACAGCUUGCAUAGUAUUUGGUUA | 0.555 ± 0.038 | 0.0358 ± 0.0079
26 | UCGACCAACAGCUUGCAUUGUAUUUAGUUA | 0.973 ± 0.028 | 0.0383 ± 0.008

Row | Sequence | pre-steady-state target cleavage rate [1] | pre-steady-state target cleavage rate [2]
27 | UGGACCUACAGCUUGCAUACUAAUUAGUUA | 0.154 ± 0.01 | 0.00958 ± 0.0024
28 | UCGACCUACAGCUUGCAUUGUAUUUACUUA | 0.49 ± 0.028 | 0.0226 ± 0.0052
29 | ACCACCUACAGCUUGCAUAGUAUUUAGUUA | 1.16 ± 0.056 | 0.0927 ± 0.017
30 | UCGACCUACAGCUUGCGUAGUAUUUAGUUA | 1.86 ± 0.066 | 0.0695 ± 0.018
31 | UGGACCUACAGCUUCGCAUAGUAUUUAGUUA | 1.43 ± 0.1 | 0.0229 ± 0.0062
32 | UCCACCUACAGCUUGCAAAGUAUAUAGUUA | 0.468 ± 0.045 | 0.0135 ± 0.0031
33 | AGGACCAACAGCUUGCAUAGUAUUUAGUAA | 0.974 ± 0.079 | 0.0722 ± 0.014
34 | UCCUGGAUGUCGAACGAUAGUAUUUAGUUUA | < 0.0001 | –
35 | AGGACCUACACCUUGCAUAGUAUUUAGUUA | 1.17 ± 0.037 | 0.0855 ± 0.015
36 | UCGACCUACAGUCUUGCAUAGUAUUUAGUUA | 1.16 ± 0.063 | 0.0611 ± 0.012
37 | UCCUCCUCCAGCUUGCAUAGUAUUUAGUUA | 1.12 ± 0.027 | 0.0546 ± 0.0092
38 | UGAACCUACAGCUUGCAUAGUAUUUAGUUA | 1.63 ± 0.068 | 0.0751 ± 0.015
39 | UGGACCUACAGCUUGCGUAGUAUUUAGUUA | 1.79 ± 0.11 | 0.0538 ± 0.01
40 | AGGACCUACAGCGUGCAUAGUAUUUAGUUA | 1.34 ± 0.054 | 0.0658 ± 0.011
41 | AGGAGGAACAGCUUGCAUAGUAUUUAGUUA | 1.41 ± 0.065 | 0.0955 ± 0.019
42 | UGCUCCUACAGCUUGCAUAGUAUUUAGAAA | 0.429 ± 0.033 | 0.00714 ± 0.0022
43 | UCCUCCUACAGUUGCAUAGUAUUUAGUUA | 0.742 ± 0.046 | 0.00376 ± 0.0017
44 | UCCACCUACUGCUUGCAUAGUAUUUACUUA | 0.243 ± 0.025 | 0.0254 ± 0.0034
45 | UCGACCUACAGGUUGCAAAGUAUUUAGUUA | 1.33 ± 0.054 | 0.0193 ± 0.0046
46 | UCCUGGAACAGCUUGCAAUGUAUUUAGUUA | 0.265 ± 0.02 | 0.00723 ± 0.0039
47 | AGGACCUACAGCUUGCAUAGUAUUAUCUAA | 0.404 ± 0.066 | –
48 | UGGACGUACAGCUUGCAUAGUAUUUUGUUA | 0.75 ± 0.055 | 0.052 ± 0.009
49 | AGGACCUACAGCUUGCAUAGAUUUUAGAAA | 0.247 ± 0.071 | –
50 | UCCACCUACAGCUUGCAUACUAUAUAGUUA | 0.178 ± 0.022 | 0.0112 ± 0.003
51 | UCGACCUUCUGCUUGCAUAGUAUUUAGUUA | 1.45 ± 0.048 | 0.0653 ± 0.011
52 | UCCUGGAUCAGCCUGCAUAGUAUUUAGUUA | 1.02 ± 0.045 | 0.0431 ± 0.008

Row | Sequence | pre-steady-state target cleavage rate [1] | pre-steady-state target cleavage rate [2]
53 | UCCACCUACAGCUUAGCAUAGUAUUUAGUUA | 1.02 ± 0.03 | 0.0144 ± 0.0034
54 | UCCUCCUACAGCUUGCAUUGUAUUUACUUA | 0.388 ± 0.031 | 0.0162 ± 0.0032
55 | UCGACCUACAGCUCUGCAUAGUAUUUAGUUA | 1.32 ± 0.067 | 0.0476 ± 0.0099
56 | AGGUCGUACAGCUUGCAUAGUAUUUAGUUA | 1.44 ± 0.065 | 0.0817 ± 0.012
57 | UGGACCUACAGCUUGCAUAGUAUUUAGUUC [g2:g29:cont:t1C] | 1.14 ± 0.068 | 0.0625 ± 0.012
58 | UGACCUACAGCUUGCAUAGUAUUUAGUUA | 1.57 ± 0.061 | 0.0842 ± 0.016
59 | UCCUCGUACAGCUUGCAUAGUAAUUAGUUA | 0.952 ± 0.032 | 0.029 ± 0.007
60 | UGGACCUACAGCUUGUCAUAGUAUUUAGUUA | 0.706 ± 0.1 | 0.00373 ± 0.0033
61 | UGGACCUUCAGCUUGCAAAGUAUUUAGUUA | 1.34 ± 0.073 | 0.0368 ± 0.0084
62 | UCCUCCUACAGCCUGCAUAGUAUUUAGUUA | 1.18 ± 0.038 | 0.056 ± 0.0094
63 | UCCUCCUACAGCUUGCAUAGUAAAAAGUUA | 0.231 ± 0.023 | –
64 | UCCACCUACAUCUUGCAUAGUAUUUAGUUA | 0.85 ± 0.036 | 0.0567 ± 0.0096
65 | UGGACCUACACGCUUGCAUAGUAUUUAGUUA | 1.06 ± 0.06 | 0.0641 ± 0.013
66 | AGGUCCUACAGCUUGCAUAGUAUUUACAAA | 0.428 ± 0.076 | 0.00841 ± 0.003
67 | UCCUGCUUCAGCUAGCAUAGUAUUUAGUUA | 1.32 ± 0.056 | 0.0109 ± 0.0042
68 | UGGCACCUACAGCUUGCAUAGUAUUUAGUUA | 2.2 ± 0.89 | –
69 | UCCUGGUAUAGCUUGCAUAGUAUUUAGUUA | 1.02 ± 0.043 | 0.0597 ± 0.012
70 | UCGACCUACCAGCUUGCAUAGUAUUUAGUUA | 1.29 ± 0.064 | 0.0725 ± 0.016
71 | UCCUGGUCACAGCUUGCAUAGUAUUUAGUUA | 0.818 ± 0.034 | 0.0939 ± 0.022
72 | UCGACCUACAGCUUUGCAUAGUAUUUAGUUA | 1.4 ± 0.061 | 0.0371 ± 0.0078
73 | UCCUGGUACAGCUUGACAUAGUAUUUAGUUA | 0.271 ± 0.027 | –
74 | UCCUGGAACAGCUUGGAUAGUAUUUUGUUA | 0.745 ± 0.075 | 0.0289 ± 0.0047
75 | UCCUGGAUGAGCUUGCAUAGUAUUUUCUAA | 0.222 ± 0.052 | –
76 | UCCUGCUACACCAUGCAUAGUAUUUAGUUA | 0.783 ± 0.035 | 0.00793 ± 0.002
77 | UCCUGCUACAGGUUGCAUAGUAUUUAGUUA | 1.03 ± 0.037 | 0.0257 ± 0.0052

— the supplement of paper PMC10338343
